Calls of active or inactive are those of the source. The calls were made as follows: active = hit-call score of the fitted dose curve at least 0.9, where 1 is the maximum; inactive = score below 0.9.
Columns and labels:
[1] = read-out: Urokinase-type plasminogen activator receptor (uPAR), PLAUR (gene 5329); assay: BSK_4H_uPAR: BioMAP Diversity Plus: 4H Assay for Urokinase-type plasminogen activator receptor (uPAR) Biomarker Activity (AID 2283030); settings: primary human endothelial cells (HUVEC); actives raise or lower the signal
How it was run: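 uPAR level read by ELISA on HUVEC cultures (BioMAP 4H) 24 h post-dosing, analyzed for gain or loss relative to DMSO. Parallel SRB staining assessed overt cytotoxicity.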

[2] = read-out: Vascular endothelial growth factor receptor 2 (Homo sapiens) (UniProt P35968); assay: BSK_4H_VEGFRII: BioMAP Diversity Plus: 4H Assay for Vascular endothelial growth factor receptor 2 (VEGFR2) Biomarker Activity (AID 2283031); settings: primary human endothelial cells (HUVEC); actives raise or lower the signal;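 as to AC50: cell-surface VEGFR2 protein level quantified by ELISA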
How it was run: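 Measured by ELISA after 24 h of compound treatment: VEGFR2 on primary human umbilical vein endothelial cells, fitted in both directions relative to DMSO. Parallel cultures received SRB staining (560 nm) for overt cytotoxicity.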

[3] = read-out: Human Leukocyte Antigen - DR isotype (HLADR), HLA-DRA (gene 3122); assay: BSK_BE3C_HLADR: BioMAP Diversity Plus: BE3C Assay for Human Leukocyte Antigen - DR isotype (HLADR) Biomarker Activity (AID 2283032); settings: primary human bronchial epithelial cells; actives raise or lower the signal
How it was run: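 Cell-surface HLA-DR ELISA readout at 24 h after dosing in the BE3C primary human lung bronchial epithelial system; gain or loss of signal against DMSO, with parallel sulforhodamine B staining of total protein for overt cytotoxicity.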

[4] = read-out: Vascular cell adhesion molecule 1 (VCAM1), VCAM1 (gene 7412); assay: BSK_4H_VCAM1: BioMAP Diversity Plus: 4H Assay for Vascular cell adhesion molecule 1 (VCAM1) Biomarker Activity (AID 2283033); settings: primary human endothelial cells (HUVEC); actives raise or lower the signal;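 as to outcome: cell-surface VCAM-1 protein measured by ELISA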
How it was run: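 VCAM-1 ELISA read 24 h after chemical dosing of HUVEC in the BioMAP 4H system, with gain or loss of signal fitted relative to DMSO. Parallel SRB staining (560 nm) checked overt cytotoxicity.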

[5] = read-out: Interferon-gamma inducible Protein 10 (IP10), CXCL10 (gene 3627); assay: BSK_BE3C_IP10: BioMAP Diversity Plus: BE3C Assay for Interferon-gamma inducible Protein 10 (IP10) Biomarker Activity (AID 2283034); settings: primary human bronchial epithelial cells; actives raise or lower the signal
How it was run: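 IP-10 quantified by ELISA in human primary bronchial epithelial cell cultures at 24 hours post-dosing. Gain or loss of signal fitted relative to DMSO; parallel SRB staining assessed overt cytotoxicity.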

[6] = read-out: Monokine induced gamma interferon (MIG), CXCL9 (gene 4283); assay: BSK_BE3C_MIG: BioMAP Diversity Plus: BE3C Assay for Monokine induced gamma interferon (MIG) Biomarker Activity (AID 2283035); settings: primary human bronchial epithelial cells; actives raise or lower the signal
How it was run: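 Dose cells (human primary bronchial epithelial), incubate 24 h, quantify MIG by ELISA, then fit concentration–response in both directions relative to DMSO control.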

[7] = read-out: Transforming growth factor beta 1 (TGFb1), TGFB1 (gene 7040); assay: BSK_BE3C_TGFb1: BioMAP Diversity Plus: BE3C Assay for Transforming growth factor beta 1 (TGFb1) Biomarker Activity (AID 2283036;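 also: TGF-b1 protein level measured by ELISA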); settings: primary human bronchial epithelial cells; actives raise or lower the signal
How it was run: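 ELISA readout of TGF-b1 from human lung bronchial epithelial primary cells, taken 24 h post-treatment. Gain or loss of signal fitted relative to DMSO baseline, with parallel SRB staining for overt cytotoxicity.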

[8] = read-out: Plasminogen activator inhibitor-1 (PAI1), SERPINE1 (gene 5054); assay: BSK_BE3C_PAI1: BioMAP Diversity Plus: BE3C Assay for Plasminogen activator inhibitor-1 (PAI1) Biomarker Activity (AID 2283037); settings: primary human bronchial epithelial cells; actives raise or lower the signal
How it was run: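 PAI-1 was measured by ELISA in human primary bronchial epithelial cultures 24 h after chemical dosing, with cytotoxicity checked by SRB total-protein staining in parallel cultures. Activity was fitted in both directions relative to DMSO.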

[9] = read-out: urokinase plasminogen activator (uPA), PLAU (gene 5328); assay: BSK_BE3C_uPA: BioMAP Diversity Plus: BE3C Assay for urokinase plasminogen activator (uPA) Biomarker Activity (AID 2283038); settings: primary human bronchial epithelial cells; actives raise or lower the signal;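 as to outcome: uPA protein level quantified by ELISA in cell cultures; uPA read one day after compound addition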
How it was run: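 ELISA for uPA on human primary bronchial epithelial cultures 24 h post-treatment, gain or loss against DMSO. Parallel SRB staining (0.1% after 10% TCA fixation, 560 nm) assessed overt cytotoxicity.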

[10] = read-out: Urokinase-type plasminogen activator receptor (uPAR), PLAUR (gene 5329); assay: BSK_BE3C_uPAR: BioMAP Diversity Plus: BE3C Assay for Urokinase-type plasminogen activator receptor (uPAR) Biomarker Activity (AID 2283039); settings: primary human bronchial epithelial cells; actives raise or lower the signal;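 also: cells exposed to compound for one day before measurement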
How it was run: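 uPAR levels were measured by ELISA after 24 h compound treatment of primary human bronchial epithelial cells, fitted in both directions relative to DMSO. Parallel SRB staining served as the cytotoxicity read-out.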

[11] = read-out: Interleukin-6 (IL6), IL6 (gene 3569); assay: BSK_CASM3C_IL6: BioMAP Diversity Plus: CASM3C Assay for Interleukin-6 (IL6) Biomarker Activity for (AID 2283040); settings: primary human coronary artery smooth muscle cells; actives raise or lower the signal
[12] = read-out: Tissue plasminogen activator (tPA), PLAT (gene 5327); assay: BSK_BE3C_tPA: BioMAP Diversity Plus: BE3C Assay for Tissue plasminogen activator (tPA) Biomarker Activity (AID 2283041); settings: primary human bronchial epithelial cells; actives raise or lower the signal;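 also: tPA level quantified by ELISA one day after compound addition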
How it was run: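 tPA measured by ELISA 24 h after dosing human primary bronchial epithelial cells (BE3C system). Changes in either direction were fitted against DMSO. Parallel cultures were stained with SRB to flag overt cytotoxicity.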

[13] = read-out: Interleukin-8 (IL8), CXCL8 (gene 3576); assay: BSK_CASM3C_IL8: BioMAP Diversity Plus: CASM3C Assay for Interleukin-8 (IL8) Biomarker Activity (AID 2283042); settings: primary human coronary artery smooth muscle cells; actives raise or lower the signal;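 also: IL-8 protein level quantified by ELISA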
[14] = read-out: Human Leukocyte Antigen - DR isotype (HLADR), HLA-DRA (gene 3122); assay: BSK_CASM3C_HLADR: BioMAP Diversity Plus: CASM3C Assay for Human Leukocyte Antigen - DR isotype (HLADR) Biomarker Activity (AID 2283043); settings: primary human coronary artery smooth muscle cells; actives raise or lower the signal;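 also: cell-surface HLA-DR protein level quantified by ELISA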
[15] = read-out: Macrophage colony-stimulating factor (MCSF), CSF1 (gene 1435); assay: BSK_CASM3C_MCSF: BioMAP Diversity Plus: CASM3C Assay for Macrophage colony-stimulating factor (MCSF) Biomarker Activity (AID 2283044); settings: primary human coronary artery smooth muscle cells; actives raise or lower the signal;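 also: M-CSF protein amount quantified by ELISA after 24 h exposure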
[16] = read-out: Low-density lipoprotein receptor (LDLR), LDLR (gene 3949); assay: BSK_CASM3C_LDLR: BioMAP Diversity Plus: CASM3C Assay for Low-density lipoprotein receptor (LDLR) Biomarker Activity (AID 2283045); settings: primary human coronary artery smooth muscle cells; actives raise or lower the signal;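 also: LDLR protein level on the cell surface quantified by ELISA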
[17] = read-out: Monocyte Chemoattractant Protein-1 (MCP1), CCL2 (gene 6347); assay: BSK_CASM3C_MCP1: BioMAP Diversity Plus: CASM3C Assay for Monocyte Chemoattractant Protein-1 (MCP1) Biomarker Activity (AID 2283046); settings: primary human coronary artery smooth muscle cells; actives raise or lower the signal;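 also: MCP-1 level quantified by ELISA 24 h after dosing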
[18] = BSK_CASM3C_Proliferation: Cell Proliferation Assessment in the BioMAP Diversity Plus: CASM3C Assay (AID 2283047); settings: primary human coronary artery smooth muscle cells;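 also: sulforhodamine B total protein stain as relative cell number at 560 nm; sub-confluent cells exposed 48 h before staining; fitted both ways against DMSO so gain or loss of cell number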
[19] = read-out: Monokine induced gamma interferon (MIG), CXCL9 (gene 4283); assay: BSK_CASM3C_MIG: BioMAP Diversity Plus: CASM3C Assay for Monokine induced gamma interferon (MIG) Biomarker Activity (AID 2283048); settings: primary human coronary artery smooth muscle cells; actives raise or lower the signal;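 also: MIG protein level measured by ELISA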
[20] = read-out: serum amyloid A (SAA), SAA1 (gene 6288); assay: BSK_CASM3C_SAA: BioMAP Diversity Plus: CASM3C Assay for serum amyloid A (SAA) Biomarker Activity (AID 2283049); settings: primary human coronary artery smooth muscle cells; actives raise or lower the signal;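 also: SAA protein level quantified by ELISA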

## Cc1cc2c3c(c1)C(c1ccccc1)=N[C@@H](NC(=O)c1ccncc1)C(=O)N3CC2
[1]
  outcome: inactive
[2]
  outcome: inactive
[3]
  outcome: inactive
[4]
  outcome: inactive
[5]
  outcome: inactive
[6]
  outcome: inactive
[7]
  outcome: inactive
[8]
  outcome: inactive
[9]
  outcome: inactive
[10]
  outcome: inactive
[11]
  outcome: inactive
[12]
  outcome: inactive
[13]
  outcome: inactive
[14]
  outcome: inactive
[15]
  outcome: inactive
[16]
  outcome: inactive
[17]
  outcome: inactive
[18]
  outcome: inactive
[19]
  outcome: inactive
[20]
  outcome: inactive

## CC#Cc1cc(C)nc(Nc2ccccc2)n1
[1]
  outcome: inactive
[2]
  outcome: inactive
[3]
  outcome: inactive
[4]
  AC50: 18.1 µM (active)
[5]
  outcome: inactive
[6]
  outcome: inactive
[7]
  outcome: inactive
[8]
  outcome: inactive
[9]
  outcome: inactive
[10]
  outcome: inactive
[11]
  outcome: inactive
[12]
  outcome: inactive
[13]
  outcome: inactive
[14]
  outcome: inactive
[15]
  outcome: inactive
[16]
  outcome: inactive
[17]
  outcome: inactive
[18]
  outcome: inactive
[19]
  outcome: inactive
[20]
  outcome: inactive

## Nn1cnnc1
[1]
  outcome: inactive
[2]
  outcome: inactive
[3]
  outcome: inactive
[4]
  outcome: inactive
[5]
  outcome: inactive
[6]
  outcome: inactive
[8]
  outcome: inactive
[9]
  outcome: inactive
[10]
  outcome: inactive
[11]
  outcome: inactive
[12]
  outcome: inactive
[13]
  outcome: inactive
[14]
  outcome: inactive
[15]
  outcome: inactive
[16]
  outcome: inactive
[17]
  outcome: inactive
[18]
  outcome: inactive
[19]
  outcome: inactive
[20]
  outcome: inactive

## ClC(Cl)=C(c1ccc(Cl)cc1)c1ccc(Cl)cc1
[1]
  AC50: 32.8 µM (active)
[2]
  AC50: 34.9 µM (active)
[3]
  outcome: inactive
[4]
  AC50: 28.6 µM (active)
[5]
  outcome: inactive
[6]
  outcome: inactive
[8]
  outcome: inactive
[9]
  AC50: 13.1 µM (active)
[10]
  outcome: inactive
[11]
  outcome: inactive
[12]
  outcome: inactive
[13]
  outcome: inactive
[14]
  AC50: 20 µM (active)
[15]
  AC50: 20 µM (active)
[16]
  outcome: inactive
[17]
  outcome: inactive
[18]
  AC50: 29.1 µM (active)
[19]
  outcome: inactive
[20]
  outcome: inactive

## Clc1ccc(C(Cl)(Cl)Cl)cc1
[1]
  outcome: inactive
[2]
  outcome: inactive
[3]
  outcome: inactive
[4]
  outcome: inactive
[5]
  outcome: inactive
[6]
  outcome: inactive
[8]
  outcome: inactive
[9]
  outcome: inactive
[10]
  outcome: inactive
[11]
  outcome: inactive
[12]
  outcome: inactive
[13]
  outcome: inactive
[14]
  outcome: inactive
[15]
  outcome: inactive
[16]
  outcome: inactive
[17]
  outcome: inactive
[18]
  outcome: inactive
[19]
  outcome: inactive
[20]
  outcome: inactive

## Cc1ccccc1O
[1]
  outcome: inactive
[2]
  outcome: inactive
[4]
  outcome: inactive
[5]
  outcome: inactive
[6]
  outcome: inactive
[7]
  outcome: inactive
[8]
  outcome: inactive
[9]
  outcome: inactive
[10]
  outcome: inactive
[11]
  outcome: inactive
[12]
  outcome: inactive
[13]
  outcome: inactive
[14]
  outcome: inactive
[15]
  outcome: inactive
[16]
  outcome: inactive
[17]
  outcome: inactive
[18]
  outcome: inactive
[19]
  outcome: inactive
[20]
  outcome: inactive

— PubChem BioAssay (EPA / NIEHS)
